TWEAK Fn14 block: inhibitors of TWEAK-Fn14 signaling, primary screen, luciferase reporter cells, uHTS; 360,000 tested, 2% active; AID 1159606, 2016; inhibition, % at 10 µM; TWEAK-stimulated Fn14 reporter cells, luciferase luminescence, 8 h; in the data active means inhibition above about 50%
TROY signal inh: inhibitors of TROY-driven NF-kB signaling, primary screen, Q293 LMP1-TROYcd cells, NF-kB luciferase, uHTS. Q293 LMP1-TROYcd NF-kB luciferase reporter, 4 h. inhibition, % at 10 µM. 360,000 tested, 0.98% active;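 active means compounds whose plate-normalised and pattern-corrected inhibition of the luciferase reporter signal at the single screening dose is 50% or more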
Peg3 prom inh: Peg3 promoter-driven luciferase inhibitors, primary screen, cell-based, HeLa, luciferase luminescence; HeLa PEG-Prom luciferase reporter, overnight; inhibition, % at 20 µM; 360,000 tested, 1.7% active; AID 588405, 2011;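 active means inhibition of at least 50% at 20 µM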
Shn3 inh set2: reduction of Shn3 3'UTR firefly luciferase signal, primary screen, Schnurri-3 inhibitor project, cell-based, Clone20 osteoblasts, set 2 | inhibition, % at 12.5 µM | 360,000 tested, 0.52% active | Clone20 osteoblast Shn3 3'UTR firefly luciferase, 24 h;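 active means mean inhibition of at least 75% with every replicate also reaching 75%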;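 further: 0% = median of neutral control wells and 100% = pilot-screen positive control compound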
LMP1 NFkB inh: EBV LMP1-driven NF-kappaB luciferase reporter inhibitors, primary screen, cell-based, luminescence, single point | LMP1-induced NF-kappaB luciferase reporter cells | inhibition, % at 12.5 µM | 350,000 tested, 0.69% active; in the data active means inhibition above about 41%;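 further: 0% = neutral control wells and 100% = reference inhibitor control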
MITF TRPM1 inh: inhibitors of MITF-dependent TRPM1 promoter reporter, primary screen, cell-based, SK-MEL-5, single point, luciferase | AID 488899, 2010 | inhibition, % at 12.5 µM | 330,000 tested, 0.83% active | SK-MEL-5 TRPM1 promoter luciferase, 24 h;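 active means mean inhibition across replicates of 60% or more, whatever share of single replicates reaches that level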
Active calls of the source: *; u = inconclusive; x = no result given. Rows were chosen to be rich in hits. Some 4.1% of all compounds tested hit in one or more screens of this group.

SMILES	TWEAK Fn14 block	TROY signal inh	Peg3 prom inh	Shn3 inh set2	LMP1 NFkB inh	MITF TRPM1 inh
CC(C)C(C)NC(=O)COc1ccc(Sc2ccc(OCC(=O)NC(C)C(C)C)cc2)cc1 (stereo unspecified)	66.2*	28.2	18.8	78.0	17.3	13.8
CCCCCCc1cc2cc(-c3nnc(-c4ccccc4OC)o3)c(=O)oc2cc1O	44.0	44.0	10.9	7.3	13.5	-2.1
CCCCc1ccc(C2C3=C(CC(C)(C)CC3=O)NC3=C2C(=O)c2ccccc23)cc1 (stereo unspecified)	57.2*	33.2	42.9	11.3	-15.9	16.6
COc1ccc(O)c(/C=N/n2c(-c3ccco3)csc2=Nc2cccnc2)c1	-4.4	-71.8	-13.0	6.1	11.1	-5.5
Cc1ccc2c(c1)c(C1=c3ccccc3=NC1=O)c(O)n2C	29.4	28.4	21.2	96.4*	9.4	13.7
O=C(Nc1cccc(O)c1)c1noc2c1CCCCC2	81.5*	59.3*	6.9	12.3	31.3	33.9
Cc1ccc(NC(=S)N/N=C/c2ccc([N+](=O)[O-])s2)cc1	30.6	-48.1	6.5	65.6	37.6	69.9*
O=[N+]([O-])c1cc(Cl)ccc1Oc1ccc(-c2nnco2)cc1	12.4	61.6*	2.3	6.0	-3.2	18.3
CC1(C)CC(=O)C=C(C#CC2(O)CCCCC2)C1	63.8*	8.3	18.0	46.5	-5.8	x
CSc1ccccc1NC(=O)CN(C1CCCCC1)S(C)(=O)=O	14.4	21.6	10.1	12.7	-6.6	1.5
NC(c1csc(Nc2nncc3ccccc23)n1)c1ccccc1Cl (stereo unspecified)	3.0	-11.6	14.6	-5.7	x	x
O=C(CCCc1ccccc1)Nc1cccc(C(=O)O)c1	-3.9	-14.7	39.8	6.9	46.2*	69.7*
CCc1cc2c(=O)[nH]c(-c3ccccn3)nc2s1	15.6	17.8	96.2*	53.9	32.4	32.0
CCC1C/C(=C\c2cccnc2)C(=O)/C(=C/c2cccnc2)C1 (stereo unspecified)	104.7*	59.4*	108.9*	39.6	93.2*	97.1*
COc1cccc(/C=C2/Sc3ccc(C(=O)NCCN4CCCCCC4)cc3NC2=O)c1	-18.3	2.3	100.3*	-11.9	-18.9	74.5*
COc1cccc(-c2nn(-c3ccccc3)cc2C(=O)n2nnc3ccccc32)c1	16.6	-9.8	50.3*	61.4	0.5	7.2
Cc1nn(-c2ccccn2)c2c1C(c1ccccc1Cl)C1=C(N2)c2ccccc2C1=O (stereo unspecified)	50.1*	16.1	35.6	-11.0	9.6	24.4
Clc1ccc2c(NCCNC3CCCCC3)ccnc2c1	-59.1	-16.9	83.6*	44.7	1.8	94.9*
Cc1cc(N2CCCCC2)n2ncc(-c3ccccc3)c2n1	81.4*	77.1*	-85.7	-1.7	-33.2	8.4
O=C(COc1ccc(Cl)cc1Cl)NC(=O)N1CCCCC1	61.2*	0.3	-266.7	-73.8	5.3	-92.2
Cc1ccc(C(=O)NC(=S)Nc2ccccc2C(F)(F)F)cc1	5.5	-34.0	-92.1	-5.5	-9.8	0.3
CCOC(=O)c1c(NC(=O)c2ccco2)n(C2CCCCC2)c2nc3ccccc3nc12	87.6*	70.6*	27.1	-6.8	-7.3	6.0
C=CCN1CCN(C(CC(C)C)c2nnnn2CCOC)CC1 (stereo unspecified)	6.0	-5.4	1.5	2.4	49.1*	2.2
CCN(CC)c1nc(Oc2ccc(C(=O)OC)cc2)nc(N2CCOCC2)n1	-6.7	16.8	-6.4	49.6	52.4*	9.2
CCC(C)(C)NC(=O)C(c1ccc(F)cc1)N(CCOC)C(=O)CCC(=O)Nc1nccs1 (stereo unspecified)	21.9	-11.3	7.9	-6.4	u	0.3
SMILES	TWEAK Fn14 block	TROY signal inh	Peg3 prom inh	Shn3 inh set2	LMP1 NFkB inh	MITF TRPM1 inh
COc1ccc(COC(=O)c2ccc(C)c(S(=O)(=O)N3CCOCC3)c2)cc1F	-16.3	14.3	11.1	5.8	3.5	-7.3
Cc1ccc(C(=O)N2CCc3ccccc32)cc1C	-23.3	-41.4	-186.1	-37.3	-15.8	-50.0
O=[N+]([O-])c1ccc2nc(C3CCCCC3)[nH]c2c1	-46.3	-15.2	-63.0	-15.6	-3.5	-15.2
CCc1ccc(NC2=CC(=O)C(=O)c3ccccc32)cc1	19.4	40.0	5.7	33.2	-28.9	103.5*
COC(=O)C(C#N)(CCC(=O)c1ccccc1)CCC(=O)c1ccccc1	-3.1	18.6	-9.7	0.2	x	x
Cc1ccc(-n2nc3c(c2NC(=O)C2CC2)CS(=O)(=O)C3)cc1	19.8	-2.8	-8.1	-7.7	-20.4	2.9
CCNS(=O)(=O)c1ccc(Br)c(C(=O)OC(C)C(=O)NCC2CCCCC2)c1 (stereo unspecified)	0.3	7.3	-15.5	-9.0	-6.9	-9.7
C=CCn1c(=N)n(CC(O)COc2ccccc2OC)c2ccccc21 (stereo unspecified)	1.9	3.9	12.3	25.5	-3.6	x
Cc1ccc(C(=O)Nc2ncc(Cc3ccccc3)s2)o1	65.8*	-5.3	-132.0	-60.4	-8.5	-29.9
CC(C)OC(=O)c1sc2nc(-c3ccccc3)ccc2c1N	90.7*	80.5*	-87.0	-8.3	-62.2	5.2
Cc1ccc(-c2cc3nc4c(c(=O)n3[nH]2)CCCC4)cc1	62.1*	-10.4	-85.7	-20.9	10.6	-20.6
Cc1nc2sc(C(N)=O)c(N)c2c2c1CCCC2	23.1	-9.1	-27.5	15.2	51.3*	18.9
CCN(CC)S(=O)(=O)c1ccc(OC)c(NC(=O)CSc2cc(C)ccc2C)c1	23.7	-11.6	4.5	32.3	1.6	0.9
COc1ccc2nc(NC(=O)CN3CCN(C)CC3)sc2c1	-6.4	54.3*	-28.4	-27.6	-1.6	-15.0
COc1ccc2[nH]c3c(c2c1)CCN1C(=O)C(CC(=O)NCCCN(C)C)C[C@H](C(=O)N2CCCCC2)[C@@]31CCc1ccccc1 (stereo partly specified)	2.6	2.7	27.8	0.1	3.2	-16.0
CN1CCN(c2ncnc3c2ncn3[C@H]2CN(Cc3ccc4c(c3)OCO4)C[C@@H](CO)O2)CC1	-21.8	-8.7	-3.6	3.6	x	x
CC(=O)Nc1ccc(S(C)(=O)=O)c(C)c1	-2.5	-7.3	5.2	9.6	-3.2	1.7
O=C(CSc1nc2ccccc2c(=O)n1Cc1ccco1)c1ccc(F)cc1	57.7*	64.4*	-45.4	46.4	2.9	-14.2
CCOc1ccc(NC(=S)NNc2ccnc3cc(Cl)ccc23)cc1	18.6	-6.4	2.2	53.2	6.0	25.8
C=CCOc1ccc(C(=O)/C=C2/C(=O)Nc3ccccc32)cc1	-2.3	-23.2	24.7	-13.7	0.8	1.2

Assay outcomes (PubChem)
